Source: PubChem BioAssay (National Center for Advancing Translational Sciences (NCATS))
DT40 TDP1 no CPT: qHTS for Inhibitors of human tyrosyl-DNA phosphodiesterase 1 (TDP1): qHTS in cells in absence of CPT; DT40 Tdp1-/- hTDP1 cells, no CPT, ATP luminescence, 48 h; Potency, µM (series often up to 46.2 µM), for inactives: top-dose activity change, negative = growth inhibition, actives largely listed as inhibitors; hit rate 15% among 420,000; also: % is scaled to controls: 0 for no effect and ±100 for the full control effect; nearly all actives have a fitted effect of over 55% in size
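Chicken DT40 Tdp1-/- cells complemented with human TDP1, screened without camptothecin (DMSO vehicle only), 400 cells/well. Compounds pin-transferred, cells incubated at 37 °C for at least 48 hr. Growth read as ATP-dependent luminescence (CellTiter-Glo, 30 min at RT).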
TGFb inhibitor: TGF-b pathway inhibition. HepG2 CAGA-GFP TGF-b/SMAD3 reporter, GFP fluorescence, 18 h; TGF-beta stimulated, 500 pg/mL final. Potency, µM (highest dose often 46.1 µM), without a hit: at the top dose activity, negative = inhibition, actives largely listed as inhibitors. hit rate 1.2% among 410,000. AID 588855; also: % is scaled to controls: 0 for no effect and ±100 for the full control effect; nearly all actives have a fitted effect of over 65% in size
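Using HEPG2 CAGA-GFP reporter cells at 1000 cells/well, we pinned test compounds, stimulated with recombinant TGF-beta (500 pg/mL final) and measured total well GFP after 18 h.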
S2 tox: cell viability loss in ATXN counter-screen; Potency, µM (highest dose often 56.7 µM), hits mostly cytotoxic; S2 cells (HEK-293 line with an ATXN2-luciferase reporter) viability, CellTiter-Fluor protease fluorescence, 24 h; hit rate 0.49% among 400,000; also: nearly all actives have a fitted effect of over 40% in size
HepG2 viability: HepG2 cytotoxicity, counter-screen for TGF-b inhibitors | HepG2 CAGA-GFP viability, ATP luminescence, 18 h | Potency, µM (titrated, usually from 46.1 µM), for inactives: top-dose activity change, negative = cytotoxicity, most hits filed as cytotoxic | hit rate 0.76% among 410,000 | AID 588856
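CellTiter-Glo luminescence gave cytotoxicity after 18 hours at 37 degrees C. The cells were HepG2 CAGA-GFP in 1% FBS DMEM, stimulated with 500 pg/mL TGF-beta after compound addition. %Activity was normalised to no-cell wells (complete cell-killing) and DMSO (no toxicity), and curves were fitted and classified.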
DT40 TDP1 CPT: growth inhibition of DT40 Tdp1-/-;hTDP1 cells with camptothecin (screen for TDP1 inhibitors) | Potency, µM (highest dose often 46.2 µM), inactives show at the highest dose activity change, negative = growth inhibition, most hits filed as inhibitors | hit rate 12% among 420,000 | chicken DT40 Tdp1-/-;hTDP1 cells + 20 nM CPT, ATP luminescence, 48 h; also: % is scaled to controls: 0 for no effect and ±100 for the full control effect; nearly all actives have a fitted effect of over 55% in size
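Chicken DT40 Tdp1-/- cells complemented with human TDP1, 400 cells/well, exposed to compounds plus 20 nM camptothecin for at least 48 h at 37 C; viability read as ATP content by CellTiter-Glo luminescence.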
ATXN2 expr inh: reduces ATXN2 reporter expression in HEK-293 cells; HEK-293 ATXN2-luciferase reporter, luminescence, 24 h; Potency, µM (highest dose often 57 µM), inactives show at the highest dose activity change, negative = inhibition, actives largely listed as inhibitors; hit rate 0.72% among 360,000; AID 1745845; also: % is scaled to controls: 0 for no effect and ±100 for the full control effect; nearly all actives have a fitted effect of over 55% in size
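ATXN2-luciferase reporter cells (luciferase flanked by upstream and downstream ATXN2 gene portions) were treated 24 h at 37 °C with compounds at up to 57 uM. SteadyGlo luminescence gave expression; GF-AFC fluorescence gave viability.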
* marks the source's active call; other numbers are inactive results; i = inactive; ? = inconclusive; . = not tested or not shown; [ ] = dose if it differs, or a comment. Rows were chosen to be rich in hits. Some 17% of all compounds tested hit in one or more screens of this group. Calls follow the shape of the dose curve; as a rule, active = well fitted curve in the direction sought with a large enough effect; inconclusive = small, poorly fitted or top-dose-only effect, or another doubt; inactive = no such curve, though single readings can be large; an effect the other way counts as inactive or inconclusive. Potency is read from the fitted curve at half-maximal effect.

SMILES	DT40 TDP1 no CPT	TGFb inhibitor	S2 tox	HepG2 viability	DT40 TDP1 CPT	ATXN2 expr inh
COc1ccc(-c2cc(C(=O)Nc3c(C)nn(Cc4ccc(C)cc4)c3C)no2)cc1OC	-5%	-10%	?	-22%	?	-29%
CCc1nc2ccc(C(=O)NCCc3ccccn3)cn2c1N(CCC(C)C)CCN(C)C	?	0%	i	-1%	-23%	3%
CCc1ccccc1Nc1nn2c(=O)c3ccc(C(=O)NC(C)c4ccccc4)cc3nc2s1 (configuration not stated)	15µM*	7%	?	-12%	15µM*	?
CCOC(=O)C1CCCN(C(=O)c2cnn(-c3ncc4c(n3)-c3ccccc3CCC4)c2C2CC2)C1 (configuration not stated)	-21%	.	i	.	11%	.
COc1ccc(S(=O)(=O)NCC(c2ccco2)N2CCN(c3ccccc3F)CC2)cc1C (configuration not stated)	18µM*	-1%	.	-11%	21µM*	.
OCCNCc1ccc(OCc2ccc(Cl)cc2Cl)cc1	18µM*	?	?	22µM*	18µM*	?
N#C/C(=C\c1ccc(-c2ccccc2[N+](=O)[O-])o1)C(=O)Nc1nc(-c2cccs2)cs1	29µM*	0%	i	-6%	?	5%
NCc1c[nH]c(=S)n1[C@H]1CCc2c(F)cc(F)cc2C1	.	.	.	.	.	49%
O=C(CSc1nc2ccccc2c(=O)[nH]1)Nc1ccccc1C(F)(F)F	?	-30%	i	-78%	?	.
COc1ccc(Br)cc1CN1CCCC(C(=O)N2CCCCC2)C1 (configuration not stated)	-22%	-3%	i	-28%	-22%	-24%
COc1nc2c(C)cccc2cc1-c1noc(-c2ccco2)n1	0.15µM*	10%	i	11%	-43%	5%
COc1ccc(CCNc2nc(-c3ccc(F)cc3)c(CC(=O)O)s2)cc1OC	26µM*	0%	i	7%	15µM*	3%
COc1ccc(S(=O)(=O)NNC(=O)C23CC4CC(CC(C4)C2)C3)cc1[N+](=O)[O-]	?	-3%	i	-1%	-5%	6%
O=C(Nc1nc2n(n1)C(c1ccccc1)C=C(c1ccc(Cl)cc1)N2)c1ccco1 (configuration not stated)	23µM*	54%	.	-13%	21µM*	-11%
CC(=O)[C@H]1[C@H]([C@H](O)[C@H](O)CO)O[C@](O)(C(=O)O)C[C@@H]1O	-6%	12%	i	21%	6%	2%
CNC(=O)c1c(NC(=O)c2ccc(S(=O)(=O)N3CCCCC3C)cc2)sc2c1CCC2 (configuration not stated)	15µM*	8%	i	-12%	13µM*	-5%
O=c1cc(CSc2nnc(Nc3ccccc3)s2)nc2sccn12	?	?	i	-14%	?	11%
CC(C)C[C@H](NC(=O)c1nc[nH]c1C(=O)N[C@@H](CC(C)C)C(=O)OCc1ccccc1)C(=O)OCc1ccccc1	26µM*	?	?	-25%	23µM*	-15%
CCc1nc2ccc(C(=O)NCCN3CCOCC3)cn2c1N(C)Cc1ccc(OC)cc1	23µM*	4%	i	-1%	?	-4%
C[C@H](CO)N1C[C@H](C)[C@@H](CN(C)Cc2ccc(Cl)c(Cl)c2)Oc2c(NC(=O)C3CC3)cccc2C1=O	23µM*	?	.	-40%	16µM*	?
CCOC(=O)CCCCCN1C(=O)c2cccc3cccc(c23)C1=O	?	0%	?	3%	7%	.
CCN(CC)/[N+]([O-])=N/OCOC(=O)C(C)c1ccc2cc(OC(C)=O)ccc2c1 (configuration not stated)	.	4%	.	-1%	.	.
CC1(C)S[C@@H]2[C@H](NC(=O)C(N)c3ccccc3)C(=O)N2[C@H]1C(=O)OC1OC(=O)c2ccccc21 (some centres not stated)	-25%[21.1 µM]	.	i	.	?	.
